Only some compounds are listed: those with a hit (about 21% of all), similar ones and a draw of the others.
ClpP mod – qHTS Assay for Activators of ClpP. AID 651965, 2013. Potency, µM (titrated, usually from 57.5 µM). purified B. subtilis ClpP, FRET peptide cleavage, 20 min. actives 1.9% (n = 340,000); active = well fitted falling curve with a large enough effect; inconclusive = small, poorly fitted or top-dose-only effect; inactive = no such curve, though single readings can be large or run the other way; also: the source files actives as falling curves though it sought activators and does not explain the sign; nearly all actives have a fitted effect of over 65% in size
Target sequence (P80244 whole entry, looked up): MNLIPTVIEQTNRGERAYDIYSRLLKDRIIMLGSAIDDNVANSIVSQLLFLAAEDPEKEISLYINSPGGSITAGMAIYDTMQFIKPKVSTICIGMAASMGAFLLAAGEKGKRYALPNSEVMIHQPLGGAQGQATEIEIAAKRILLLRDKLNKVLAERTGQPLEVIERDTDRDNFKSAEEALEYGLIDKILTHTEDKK
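ClpP 10 microg/mL final, pH 8 Tris/KCl buffer with BSA, glycerol, Tween-20; compound pinned in; FRET-FV substrate; RT 20 min; Ex320/Em430; ΔFRET vs ADEP 5.8 microM, DMSO, no enzyme.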
D3 ag – D3 dopamine receptor (human) agonism | P35462 | D3R DiscoveRx beta-arrestin cells, luminescence, 90 min | max activation, % | actives 0.58% (n = 410,000) | AID 652048; in the data active = max activation above about 30%
Target sequence (P35462 whole entry, looked up): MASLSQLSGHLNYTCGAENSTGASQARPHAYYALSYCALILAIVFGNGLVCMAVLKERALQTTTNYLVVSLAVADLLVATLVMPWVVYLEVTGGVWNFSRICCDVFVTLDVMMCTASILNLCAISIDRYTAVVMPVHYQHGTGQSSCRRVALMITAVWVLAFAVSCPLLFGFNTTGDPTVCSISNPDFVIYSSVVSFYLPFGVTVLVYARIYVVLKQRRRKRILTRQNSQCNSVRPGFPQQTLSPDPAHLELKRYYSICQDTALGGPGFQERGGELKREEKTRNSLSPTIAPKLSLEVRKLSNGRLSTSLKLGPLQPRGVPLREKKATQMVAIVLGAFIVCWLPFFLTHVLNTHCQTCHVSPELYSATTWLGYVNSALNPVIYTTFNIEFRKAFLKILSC
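Cells at 1500/well, incubated overnight, then treated with pinned compounds (dopamine as control) for 90 min at 37 degrees C. DiscoveRx reagent added for 30 - 60 minutes at room temperature; luminescence read.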
DT40 TDP1 no CPT – qHTS for Inhibitors of human tyrosyl-DNA phosphodiesterase 1 (TDP1): qHTS in cells in absence of CPT | actives 15% (n = 420,000) | Potency, µM (highest dose often 46.2 µM), actives largely listed as inhibitors | DT40 Tdp1-/- hTDP1 cells, no CPT, ATP luminescence, 48 h | AID 686978, 2013; also: nearly all actives have a fitted effect of over 55% in size
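Stably hTDP1-transfected Tdp1-null chicken DT40 cells were treated with library compounds minus camptothecin and grown for at least 48 hr at 37 °C, after which cellular ATP was quantified by luminescence.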
TDP1 cell CPT – growth inhibition of DT40 Tdp1-/-;hTDP1 cells with camptothecin (screen for TDP1 inhibitors); chicken DT40 Tdp1-/-;hTDP1 cells + 20 nM CPT, ATP luminescence, 48 h; Potency, µM (top dose mostly 46.2 µM), hits mostly inhibitors; AID 686979; actives 12% (n = 420,000); also: nearly all actives have a fitted effect of over 55% in size
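Chicken DT40 Tdp1-/- cells stably complemented with human TDP1 were seeded at 400 cells/well in medium containing 20 nM camptothecin, exposed to pin-transferred compounds, and grown at 37 °C for at least 48 hr. Viability was read as ATP luminescence.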
IL-1B inflam inh – blocks inflammasome-driven IL-1 beta release | THP-1 LPS/ATP IL-1B secretion, AlphaLISA, 16 h; stronger effect = lower value | activity change, % at 57.5 µM | actives 4.7% (n = 360,000); in the data active = activity change below about -50%; inconclusive = mostly about -30% to -49%
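THP-1 cells pretreated 1 hr with compounds (up to 57.5 uM final), then stimulated with LPS (250 ng/mL final) plus ATP (1.25 mM final); secreted IL-1B measured by AlphaLISA after 16 hr, decreased signal indicating inhibition.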
DRD3 antagonist – blocks the human D3 dopamine receptor | D3R cells, DiscoveRx beta-arrestin luminescence, antagonist mode; stronger effect = lower value | actives 2.5% (n = 360,000) | P35462 | max response, negative = inhibition, %; in the data active = max response below about -50%; inconclusive = no clear call, values can overlap the other calls
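Cells expressing the human receptor were seeded at 1500 cells/well, incubated overnight at 37 degrees C in 5% CO2, then exposed to library compounds with dopamine controls for 90 minutes at 37 degrees C before luminescent detection.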
Hits are given with their value; 0 = inactive; ? = inconclusive; - = not tested or not shown; [ ] = dose if it differs, or a comment. Unless noted, calls follow the shape of the dose curve; as a rule, active = well fitted inhibition curve with a large enough effect; inconclusive = small, poorly fitted or top-dose-only effect; inactive = flat fitted curve, though single readings scatter.

SMILES | ClpP mod | D3 ag | DT40 TDP1 no CPT | TDP1 cell CPT | IL-1B inflam inh | DRD3 antagonist
CCCCNC(=O)C(CC)(ONc1ccccc1C(F)(F)F)c1ccccc1OC (stereo not drawn) | 0 | 0 | 16µM | ? | ? | ?
O=C(CC1(O)C(=O)N(CCc2ccccc2)c2ccc(Br)cc21)c1ccc(F)cc1 (stereo not drawn) | 0 | 0 | 16.4µM | ? | - | -
Cc1ccccc1CN1C(=O)c2ccccc2Sc2ccc(C(=O)NCCc3ccccc3)cc21 | 0 | 0 | 21µM | 16µM | - | -
CCc1cccc(C)c1NC(=O)CCS(=O)(=O)c1ccc2c(c1)oc(=O)n2C | 0 | 0 | 15µM | ? | - | -
CN(C)c1ccc(/C=C/c2ccnc3ccccc23)cc1Br | 0 | - | 7.1µM | 8.9µM | - | -
COc1cc(NC(=O)COc2cc(C)cc3oc(=O)cc(C)c23)cc(OC)c1OC | 0 | 0 | ? | 0 | ? | 0
CCn1c(SCC(=O)NC2=NCCS2)nnc1C(C)NC(=O)c1ccccc1Br (stereo not drawn) | - | 0 | 0 | 0 | 0 | 0
O=C(Cn1ccn(-c2cccc(Cl)c2)c(=O)c1=O)NCCc1ccccc1 | 0 | 0 | 0 | 0 | - | -
COC(=O)[C@@]1(Cc2ccccc2)[C@H]2C(=O)N(Cc3ccccc3)C(=O)[C@H]2[C@H]2CN=C(SCC3CC3)N21 | 0 | 0 | 23µM | ? | 0 | 0
CCOc1ccccc1/C=N/NC(=O)c1nnn(-c2nonc2N)c1CN1CCCC1 | 0 | 0 | 0 | 0 | 0 | 0
Cn1c(C(=O)N2CCCC(C(=O)NCc3cccs3)C2)cc2sccc21 (stereo not drawn) | 0 | 0 | 0 | ? | 0 | ?
Cc1cccc(OCC(=O)Nc2ccc3nc(Nc4cccc(Cl)c4)cc(C)c3c2)c1 | 0 | 0 | ? | ? | - | -
CCc1ccc(S(=O)(=O)c2nnn3c2nc(N(C)Cc2ccccc2)c2cc(Cl)ccc23)cc1 | ? | 0 | 0 | 0 | - | -
CCOc1ccc(CCNC(=O)Cn2nc(-c3ccc(C)cc3)ccc2=O)cc1OCC | 0 | 0 | ? | ? | - | -
Cc1ccc2c(CN3CCC(C)CC3)cc(=O)oc2c1C | 0 | 0 | ? | ? | 0 | ?
CC(C)COc1ccc(CN=C(N)N=C(N)N)cc1Cl | 0 | 0 | 4.1µM | 6.5µM | ? | 0
Cc1nc(Nc2cccc(F)c2)c2oc3ccccc3c2n1 | - | 0 | ? | ? | 0 | 0
CC(C)(C)S(=O)N1Cc2cc(CO)cc(-c3ccccc3)c2[C@@H]1CCO (stereo partly drawn) | 0 | 0 | ? | ? | 0 | 0
CCCCn1c(SCC(=O)Nc2nnc(CC)s2)nc2ccccc2c1=O | 0 | 0 | 0 | 0 | 0 | 0
CCN(CC)CCOC(=O)c1ccc(NC(=O)c2cc3c(=O)n(CC)c4ccccc4c3s2)cc1 | 0 | 0 | 5.2µM | 5.2µM | - | -
O=C(Nc1ccc(F)c(Cl)c1)C1Cc2c(-c3cccc(F)c3)ccnc2O1 (stereo not drawn) | 0 | 0 | ? | ? | ? | 0
CCOC(=O)C1(CCCc2ccccc2)CCN(Cc2cnc(C)s2)CC1 | - | 0 | 10µM | 21µM | -88 | ?
COc1cccc(CNC(=O)c2cc(-c3cccs3)nc3ccccc23)c1 | 0 | 0 | 0 | 0 | - | -
O=C(CN1C(=O)NC2(CCCCC2)C1=O)Nc1ccc2c(c1)OCCCO2 | 0 | 0 | 0 | 0 | ? | 0
Cc1noc(C)c1COc1ccc(CC(=O)NCCc2ccccn2)cc1 | - | 0 | ? | 0 | 0 | 0
SMILES | ClpP mod | D3 ag | DT40 TDP1 no CPT | TDP1 cell CPT | IL-1B inflam inh | DRD3 antagonist
Cc1c2cnn(-c3ccccc3)c(=O)c2c(C)n1CC(=O)NCc1ccc(Cl)cc1 | 0 | 0 | 0 | 0 | - | -
CCOc1ccc(-n2c(C)nc3cc(C(=O)NCc4ccc(C)cc4)ccc32)cc1 | 0 | 0 | 16.4µM | ? | - | -
COc1cccc(-c2ccc3ncnc(NC4CC4)c3c2)c1 | - | - | 12µM | 16µM | - | -
COc1ccc2c(CNC3CCCCCC3)c(C(=O)O)n(Cc3ccc(C)cc3)c2c1 | ? | 0 | ? | 26µM | - | -
Cc1n[nH]c(C)c1N1C(=O)c2cccc3c(Br)ccc(c23)C1=O | 0 | 0 | ? | ? | -107 | ?
CCC(=O)Nc1nc2ccc3sc(C)nc3c2s1 | - | 0 | 23µM | 18µM | 0 | 0
COc1ccc(CN(CCCN2CCOCC2)C(=O)Nc2ccccc2)cc1OC | 0 | 0 | 0 | 0 | 0 | 0
Cc1ccc(NC(=O)CN(C(=O)N2CCN(C)CC2)S(=O)(=O)c2ccc(C)cc2)cc1 | 0 | 0 | 0 | 0 | 0 | 0
Cn1c(SCC(=O)Nc2nncs2)nnc1C1CC1 | 0 | 0 | 0 | 0 | 0 | 0
O=C(c1ccc2c(c1)N(Cc1cccc(Cl)c1)C(=O)c1ccccc1S2(=O)=O)N1CCN(c2ccccn2)CC1 | 0 | 0 | 13µM | ? | 0 | 0
CC1(C)C(=O)Nc2ccccc2N1C(=O)COC(=O)c1ccc(NC(N)=O)cc1 | - | 0 | ? | ? | 0 | 0
Cc1ccc(CNS(=O)(=O)c2cnc(N)nc2)cc1 | 0 | 0 | 0 | 0 | - | -
Cc1cc2c(cc1S(=O)(=O)CCC(=O)N1CCCCC1C)OCC(=O)N2 (stereo not drawn) | 0 | 0 | - | - | - | -
COCCn1c(SCc2csc(-c3ccccc3)n2)nc2ccccc21 | 0 | 0 | 18µM | 16µM | ? | 0
CC1(C)CCC(NC(=O)[C@@H](N)CCC(=O)O)CC1 | - | 0 | 0 | 0 | - | -
O=C(CN1CCc2ccccc2C1)Nc1ccc(OC(F)(F)F)cc1 | 0 | 0 | 0 | 0 | -65 | 0
O=C(CCl)Nc1cc(SCC(O)CO)cc([N+](=O)[O-])c1 (stereo not drawn) | - | 0 | ? | 4.6µM | -101 | 0
NC(=O)CC(NC(=O)c1ccc(Br)cc1)c1ccc(N2CCCCCCC2)c([N+](=O)[O-])c1 (stereo not drawn) | 0 | 0 | 10.3µM | 20.6µM | 0 | ?
O=C1NN(c2ccccc2)C(=O)/C1=C\c1coc2ccc(O)cc2c1=O | 0 | 0 | 20.6µM | 16.4µM | 0 | 0
Cc1ccc(C)c(OC(C)C(=O)Nc2nccs2)c1 (stereo not drawn) | 0 | 0 | 0 | 0 | 0 | 0
COc1ccc(N2C(=O)c3ccccc3NC2c2ccc(OC)c(COc3ccccc3F)c2)cc1 (stereo not drawn) | 0 | - | ? | 0 | - | -
COc1cc(/C=C/C(=O)Nc2ccc(OC)c(S(=O)(=O)N3CCOCC3)c2)ccc1OC(F)F | 0 | 0 | 16µM | 18µM | 0 | 0
O=C(Nc1ccncc1)c1cc(C2CCCCN2C(=O)CCc2ccccc2)on1 (stereo not drawn) | 0 | 0 | ? | ? | 0 | 0
